Measured values reported in the supplement of paper PMC3334620.
In all, about 33,000 sequences were measured (“E-score (-0.5 to 0.5)”: median about -0.043, highest 2% from about 0.37 on). The entries come from a sample that favours the highest values as a whole.

Each sequence was assayed against T1, Upc2 (UniProt Q12151) (assay: PBM E-score (8-mer binding enrichment) (E-score (-0.5 to 0.5)); higher = stronger / more preferred TF binding). Settings: protein concentration: 200 nM; construct: GST-full length.
T1 sequence: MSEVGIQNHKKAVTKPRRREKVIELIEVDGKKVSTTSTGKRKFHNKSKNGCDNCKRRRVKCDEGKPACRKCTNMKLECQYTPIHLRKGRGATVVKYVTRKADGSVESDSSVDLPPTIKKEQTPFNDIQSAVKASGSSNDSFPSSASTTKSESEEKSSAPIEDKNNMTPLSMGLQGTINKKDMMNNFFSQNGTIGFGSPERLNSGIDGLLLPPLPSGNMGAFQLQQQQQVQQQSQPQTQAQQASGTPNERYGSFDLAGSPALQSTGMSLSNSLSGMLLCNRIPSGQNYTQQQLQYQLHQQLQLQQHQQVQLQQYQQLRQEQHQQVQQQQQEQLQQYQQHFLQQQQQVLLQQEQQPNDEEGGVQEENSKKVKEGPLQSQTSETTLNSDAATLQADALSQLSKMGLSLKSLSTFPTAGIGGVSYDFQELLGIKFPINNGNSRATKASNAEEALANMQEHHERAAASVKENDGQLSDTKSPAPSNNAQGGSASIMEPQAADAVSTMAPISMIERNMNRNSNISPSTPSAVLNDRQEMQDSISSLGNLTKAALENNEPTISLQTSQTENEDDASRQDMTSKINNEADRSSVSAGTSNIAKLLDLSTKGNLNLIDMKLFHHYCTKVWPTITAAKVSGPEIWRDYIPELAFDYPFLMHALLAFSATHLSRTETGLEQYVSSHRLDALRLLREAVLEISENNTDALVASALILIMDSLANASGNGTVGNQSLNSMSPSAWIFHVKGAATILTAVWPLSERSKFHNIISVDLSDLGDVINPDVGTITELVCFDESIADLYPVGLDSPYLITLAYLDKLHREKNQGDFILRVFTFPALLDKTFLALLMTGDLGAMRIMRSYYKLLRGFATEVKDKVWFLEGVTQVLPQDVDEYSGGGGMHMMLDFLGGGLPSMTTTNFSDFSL
Description: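 Universal 'all 10-mer' protein binding microarrays (Agilent AMADID 015681) probed with GST-tagged S. cerevisiae TFs (full-length or DBD) made by in vitro transcription/translation (PURExpress), about 100-200 nM. Bound TF was detected with fluorescent anti-GST. Each ungapped 8-mer (which stands for itself and its reverse complement) is scored by the PBM enrichment score (E-score), a modified Wilcoxon-Mann-Whitney statistic from -0.5 to +0.5, computed with the Universal PBM Analysis Suite. Scale: above 0.35 generally sequence-specific binding.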

Row | Sequence | PBM E-score
1 | AGGACAGA | -0.347
2 | GGAACGAA | 0.464
3 | ACATTTTA | 0.187
4 | GTATAAGA | 0.395
5 | CCTTACTA | 0.029
6 | CCGTTCGC | 0.201
7 | AAACGAAG | 0.464
8 | ACTAGATG | -0.122
9 | CAACGAAC | 0.257
10 | CATCTTGG | -0.305
11 | TCGTTCAA | 0.459
12 | GGTTCCCA | -0.0861
13 | CCTTTACA | -0.0853
14 | TAGTACAA | 0.00376
15 | ACGAGCTG | 0.36
16 | AATCGTTG | 0.142
17 | AGTACGAA | 0.384
18 | AGTGTACC | -0.0597
19 | AATGTACG | 0.36
20 | ACCCACAC | 0.11
21 | GCCACATA | -0.153
22 | AGTTACGC | 0.0981

Row | Sequence | PBM E-score
23 | CCCATACC | 0.0537
24 | ATAAACGC | 0.344
25 | AAAGAGTT | -0.235
26 | TACGAGGA | 0.464
27 | GTATCGAA | 0.142
28 | AGTAAAAG | 0.168
29 | AATCGTTC | 0.396
30 | GTTCGTCA | -0.0278
31 | CACGAAAA | 0.134
32 | ATCGTAGA | 0.337
33 | CGCGTAAA | 0.354
34 | CGGCATAG | -0.0559
35 | CAGAGATG | -0.222
36 | CAGAACGC | -0.0286
37 | AATATCTG | -0.124
38 | ACCGATAA | 0.158
39 | AACATTGT | 0.0538
40 | CCTCATAG | -0.226
41 | CACAAGGC | -0.308
42 | CCCTCTCC | -0.339
43 | ATCATCTG | -0.129
44 | ACGTACAA | 0.309

Row | Sequence | PBM E-score
45 | ATTGTACG | 0.428
46 | GCAAACGA | 0.462
47 | CTGAGCTA | -0.0866
48 | GCCTCGAA | 0.00343
49 | CTTCGTAC | 0.458
50 | CGTACCCA | 0.376
51 | GCCGTTAA | 0.292
52 | CTTAACCA | -0.0796
53 | CATACGTC | 0.215
54 | AATTCGTC | 0.0116
55 | AGTCTATC | -0.159
56 | AGAACAAA | 0.103
57 | AGAACACC | -0.039
58 | GGCAGAGA | -0.14
59 | CGGACGAC | -0.21
60 | AACGAGAG | 0.425
61 | GTGCTCGA | 0.0349
62 | CGAACGAC | 0.401
63 | ACGAACGG | 0.387
64 | GCCTCGTA | 0.473
65 | ACGTCGTA | 0.458
66 | GACGAATA | 0.0289

Row | Sequence | PBM E-score
67 | CATATACA | 0.05
68 | TTCCGGAA | -0.206
69 | CTATATAC | 0.358
70 | ATGCGACG | 0.306
71 | GGGTCAAC | -0.231
72 | GCCTCCGC | -0.121
73 | GGTTTACA | -0.0166
74 | CTTCACGC | 0.0017
75 | AATTAACG | 0.272
76 | CAGCTATA | 0.0617
77 | CCAGTGAC | -0.217
78 | GCAAACGC | 0.25
79 | CGTAAAGA | 0.412
80 | ATATCGTA | 0.427
81 | CTATACGC | 0.458
82 | ATGTCGTC | -0.0259
83 | ACTCGTAG | 0.353
84 | GTGTCGCA | 0.0927
85 | TCATGAAA | 0.0303
86 | TACGACGA | 0.465
